Results as given in PubChem BioAssay (NCATS).
Records with an inconclusive call do not appear. A call without a number means that no potency is given here. Values without a mark were called inactive. Active and inactive are the calls of the source. Calls follow the shape of the dose curve; as a rule, active = well fitted inhibition curve with a large enough effect; inconclusive = small, poorly fitted or top-dose-only effect; inactive = no such curve, though single readings can be large or run the other way.

Tests used:
[1] = tested on: Zika virus NS2B-NS3 protease (unlinked complex); assay: Primary screen GU Rhodamine qHTS for Zika virus inhibitors: Unlinked NS2B-NS3 protease assay (AID 1347159); also: nearly all actives have a fitted effect of over 60% in size
How it was run: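 Buffer 10 mM Tris-HCl pH 8.0, 0.01% Tween 20. Unlinked protease 25 nM; compound preincubation 15 min, RT, protected from light. Substrate Rhod110, 1.5 microM; ~15% conversion in 15 min.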

[2] = tested on: Zika virus NS2B-NS3 protease (linked construct); assay: Primary screen NINDS Rhodamine qHTS for Zika virus inhibitors (AID 1347160); also: nearly all actives have a fitted effect of over 55% in size
How it was run: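 Aprotinin served as in-plate control. Conditions: 25 nM linked NS2B-NS3, pH 8.0 Tris buffer, titrated compounds, 15 min preincubation and 15 min reaction with 1.5 microM Rhod110 substrate at room temperature.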
Potency is read from the fitted curve at half-maximal effect.

Row | SMILES | Potency [1] | Potency [2] | activity change, negative = inhibition [1] | activity change, negative = inhibition [2]
1 | CCOC(=O)[C@H]1O[C@@H]1C(=O)N[C@@H](CC(C)C)C(=O)NCCC(C)C | inactive | inactive | – | –
2 | CC(CO[C@@H]1O[C@H](COC(=O)/C=C/c2ccc(O)c(O)c2)[C@@H](O)[C@H](O)[C@H]1O)C1(O)COC(=O)C1 (stereo partly specified) | inactive | inactive | – | –
3 | C/C=C(\C)C(=O)O[C@@H]1CC2[C@@H](CC=C3C[C@@H](O[C@H]4C[C@H](OC)[C@H](O[C@H]5C[C@H](OC)[C@H](O[C@H]6C[C@H](OC)[C@H](O[C@H]7C[C@@H](OC)[C@H](O[C@@H]8O[C@H](CO)[C@@H](O)[C@H](O)[C@H]8O)[C@@H](C)O7)[C@@H](C)O6)[C@@H](C)O5)[C@@H](C)O4)CC[C@@]32C)[C@@]2(O)CC[C@H](C(C)=O)[C@@]12C (stereo partly specified) | – | – | 20.3% [at 19.1 µM] | 1.97% [at 10.7 µM]
4 | C[C@@H]1O[C@@H](O[C@H]2[C@H](O[C@H]3CC[C@@]4(C)C(CC[C@]5(C)C4CC=C4[C@@H]6CC(C)(C)CC[C@]6(C(=O)O)CC[C@]45C)[C@]3(C)CO)OC[C@H](O)[C@@H]2O)[C@H](O)[C@H](O[C@@H]2OC[C@@H](O)[C@H](O)[C@H]2O)[C@H]1O (stereo partly specified) | inactive | inactive | – | –
5 | C[C@@H]1C/C=C/C=C\C=C\C=C\[C@H](O[C@@H]2O[C@H](C)[C@@H](O)[C@H](N)[C@@H]2O)C[C@@H]2O[C@](O)(C[C@@H](O)C[C@H]3O[C@@H]3/C=C/C(=O)O1)C[C@H](O)[C@H]2C(=O)O | inactive | inactive | – | –
6 | c1ccc(C(OC2CCN(CCCc3nn[nH]n3)CC2)c2ccccc2)cc1 | inactive | inactive | – | –
7 | C/C=C1\[C@H](O[C@@H]2O[C@H](CO)[C@@H](O)[C@H](O)[C@H]2O)OC=C(C(=O)OC)[C@H]1CC(=O)OC | inactive | inactive | – | –
8 | C[C@@H]1CC[C@]2(C(=O)O[C@@H]3O[C@H](CO)[C@@H](O)[C@H](O)[C@H]3O)CC[C@]3(C)C(=CCC4[C@@]5(C)C[C@@H](O)[C@H](O)C(C)(C)C5CC[C@]43C)C2[C@]1(C)O (stereo partly specified) | inactive | inactive | – | –
9 | CCC(C)(O)C(O)C(=O)OCc1ccc(O[C@@H]2O[C@H](CO)[C@@H](O)[C@H](O)[C@H]2O)cc1 (stereo partly specified) | inactive | inactive | – | –
10 | COc1cccc2c1CCC[C@H]2CN(C)CCc1ccc2ccoc2c1 | inactive | inactive | – | –
11 | OCC1OC(Oc2cc(O)c3c(c2)OC(c2ccc(O)cc2)C(O)C3)C(O)C1O (stereo unspecified) | inactive | inactive | – | –
12 | CC1CCC2C(C)(C)CC(C)(CO)C2(O)C1C(=O)O (stereo unspecified) | inactive | inactive | – | –
13 | CC/C=C\C[C@H]1C(=O)C=C[C@@H]1CCCCCCCC(=O)O | 35.5 µM (active) | inactive | – | –
14 | Cc1cc(C)c(S(=O)(=O)N(Cc2ccc(-c3cccc(S(C)(=O)=O)c3)cc2)Cc2ccc(C(F)(F)F)o2)c(C)c1 | inactive | inactive | – | –
15 | CCS(=O)(=O)N1CCC([C@@H](C)n2c(C)c(C(=O)NCc3c(OC)cc(C)[nH]c3=O)c3ccccc32)CC1 | inactive | inactive | – | –
16 | CNC(=O)c1ccc2cc([C@@]3(O)CCn4cncc43)ccc2c1 | inactive | inactive | – | –
17 | O=C(/C=C/c1ccc(O)cc1)OCC1=CC2OC(=O)C3=CO[C@@H](O[C@@H]4O[C@H](CO)[C@@H](O)[C@H](O)[C@H]4O)[C@H]1[C@@H]32 (stereo partly specified) | inactive | inactive | – | –
18 | CC(=O)OCCC(C)CCC1C(C)(O)CCC2C(C)(C)CCCC21C (stereo unspecified) | 8.91 µM (active) | 11.2 µM (active) | – | –
19 | C#Cc1cnc2[nH]c(=O)n(C(CC)CC)c2n1 | inactive | inactive | – | –
20 | C=C1[C@H]2[C@H](O[C@@H]3O[C@H](COC(=O)/C=C/c4cc(OC)c(O)c(OC)c4)[C@@H](O)[C@H](O)[C@H]3O)OC=C(C(=O)O)[C@H]2C[C@@H]1O | inactive | inactive | – | –

Row | SMILES | Potency [1] | Potency [2] | activity change, negative = inhibition [1] | activity change, negative = inhibition [2]
21 | O=C1NCc2nc3ccccc3c(=O)n2C1Cc1c[nH]c2ccccc12 (stereo unspecified) | inactive | inactive | – | –
22 | O=C(/C=C/c1ccc(O)cc1)OC[C@H]1O[C@@H](OC(=O)/C=C/c2ccccc2)[C@H](O)[C@@H](O)[C@@H]1O | inactive | inactive | – | –
23 | CC1CCC2C(C)(C)C(O)CCC2(C)C12Cc1c(O)cc3c(c1O2)C(N)=NC3 (stereo unspecified) | inactive | inactive | – | –
24 | CCC(CC)n1ccc2c(C(=O)NCc3c(C)cc(C)[nH]c3=O)cc(C#N)cc21 | inactive | inactive | – | –
25 | CC1(C)CC2C3=CCC4C5(C)CCC(OC6OC(C(=O)O)C(O)C(O)C6OC6OC(CO)C(O)C(O)C6OC6OC(CO)C(O)C(O)C6O)C(C)(CO)C5CCC4(C)C3(C)CCC2(C)C(OC2OCC(O)C(OC3OC(CO)C(O)C(O)C3O)C2O)C1O (stereo unspecified) | – | – | 8.97% [at 19.1 µM] | -17% [at 10.7 µM]
26 | C[C@@H]1O[C@@H](O[C@H]2[C@H](OC(C#N)c3ccc(O)cc3)O[C@H](CO)[C@@H](O)[C@@H]2O)[C@H](O)[C@H](O)[C@H]1O (stereo partly specified) | inactive | inactive | – | –
27 | OC[C@H]1O[C@@H](Oc2ccc3c(c2)OC[C@H]2c4cc5c(cc4O[C@@H]32)OCO5)[C@H](O)[C@@H](O)[C@@H]1O | inactive | inactive | – | –
28 | CCNC(=O)[C@H]1O[C@H](n2cnc3c(NCC(c4ccccc4)c4ccccc4)nc(C(=O)NCCNC(=O)NC4CCN(c5ccccn5)CC4)nc32)[C@H](O)[C@@H]1O | inactive | inactive | – | –
29 | C/C(=C\CCC(C)(O)c1ccc(C)cc1)C(=O)O (stereo unspecified) | inactive | inactive | – | –
30 | CNC(=O)COC(=O)NCCC1CCN(c2cccc(C)n2)CC1 | inactive | inactive | – | –
31 | O=C(/C=C/c1ccc(O)cc1)O[C@H]1[C@@H]2C=CO[C@@H](O[C@@H]3O[C@H](CO)[C@@H](O)[C@H](O)[C@H]3O)[C@@H]2[C@@]2(CO)O[C@@H]12 | inactive | inactive | – | –
32 | Cc1onc(-c2ccccc2)c1C(=O)N[C@@H]1C(=O)N2[C@@H]1SC(C)(C)[C@@H]2C(=O)O | inactive | inactive | – | –
33 | Cc1ccc(Sc2cncc3sc(C(N)=O)cc23)cc1 | inactive | inactive | – | –
34 | C/C(=C/CCC(CO)C1CCC2(C)C3CCC4C(C)(C)C(OC5OC(CO)C(O)C(O)C5O)CC(O)C45CC35CCC12C)COC1OC(CO)C(O)C(O)C1O (stereo unspecified) | inactive | inactive | – | –
35 | Cn1ccnc1CCOC(c1cc2nccc(C(=O)O)c2[nH]1)c1ccccc1Cl (stereo unspecified) | inactive | inactive | – | –
36 | CC(O)(CC(=O)O)CC(=O)O[C@@H]1[C@@H](O)[C@H](OCCc2ccccc2)O[C@H](CO)[C@H]1O (stereo partly specified) | inactive | inactive | – | –
37 | C=C(C)C1CC2(CO)C(=CC1=O)CCC(O)C2C (stereo unspecified) | inactive | inactive | – | –
38 | COCCN(C)Cc1ccc2nc3sc(C(=O)N(C)C4CCCCC4)cn3c2c1 | inactive | inactive | – | –
39 | COc1ccc(C(=O)O[C@H]2CC(C)=CC[C@@]3(C)[C@@H](OC(C)=O)C[C@@](O)(C(C)C)[C@H]23)cc1 | inactive | inactive | – | –
40 | COC(=O)[C@]12C(=O)C(C)=C(O)[C@@]1(C)C(C)=CC1[C@@]34CC[C@@H](OC(C)=O)C(C)(C)C3[C@H](C[C@]12C)OC4=O (stereo partly specified) | inactive | inactive | – | –

Row | SMILES | Potency [1] | Potency [2] | activity change, negative = inhibition [1] | activity change, negative = inhibition [2]
41 | N[C@@H](CC(=O)N1CCn2c(nnc2C(F)(F)F)C1)Cc1[nH]nc2c(F)c(F)ccc12 | inactive | inactive | – | –
42 | Cc1nnc(C(C)C)n1C1CC2CCC(C1)N2CC[C@H](NC(=O)C1CCC(F)(F)CC1)c1ccccc1 (stereo partly specified) | inactive | inactive | – | –
43 | CC1=CC(=O)C2C(C)(C)CC(O)CC2(C)C1CO (stereo unspecified) | inactive | inactive | – | –
44 | CC(=O)N(O)CCCCCN1C(=O)CCC1=O | inactive | inactive | – | –
45 | COC(=O)C1(Cc2ccc(O)cc2)OC(=O)C(OC)=C1c1ccc(O)cc1 (stereo unspecified) | inactive | inactive | – | –
46 | C[C@@H]1C(=O)O[C@H]2CC34[C@H]5C[C@@H](C(C)(C)C)C36[C@@H](OC(=O)[C@@H]6O)O[C@@]4(C(=O)O5)[C@]21O (stereo partly specified) | inactive | inactive | – | –
47 | CO[C@H]1C=C2C(CC[C@H](O[C@@H]3O[C@H](CO)[C@@H](O)[C@@H](O)[C@H]3O)C2(C)C)[C@]2(C)CC[C@]3(C)C([C@H](C)C(O)C(C=C(C)C)O[C@@H]4O[C@H](CO)[C@@H](O)[C@@H](O)[C@H]4O)CC[C@@]3(C)C12 (stereo partly specified) | inactive | inactive | – | –
48 | COc1ncc(-c2ccc3c(Nc4cc(Oc5cc(F)cc(F)c5)cc(C(=O)O)c4)c(S(=O)(=O)NC4CC4)cnc3c2)c(OC)n1 | 8.91 µM (active) | 14.1 µM (active) | – | –
49 | NC1CCC(N[C@@H]2C[C@H]2c2ccccc2)CC1 (stereo partly specified) | inactive | inactive | – | –
50 | O=C(NC[C@H](O)CN1CCc2ccccc2C1)c1cc(NC2COC2)ncn1 | inactive | inactive | – | –
51 | CCN[C@@H]1C[C@H](N)[C@@H](O[C@H]2OC(CN)=CC[C@H]2N)[C@H](O)[C@H]1O[C@H]1OC[C@](C)(O)[C@H](NC)[C@H]1O | inactive | inactive | – | –
52 | C=C1C(O[C@@H]2O[C@H](CO)[C@@H](O)[C@H](O)[C@@H]2O)CC2C(C)(C)C(O)CCC2(C)C1CC/C(C)=C\CO (stereo partly specified) | inactive | inactive | – | –
53 | Cc1nn(C)c2c1C(c1ccc(C(F)(F)F)cc1)C(C#N)=C(N)O2 (stereo unspecified) | inactive | inactive | – | –
54 | CCOC(=O)c1c(C)nn(-c2cccc([N+](=O)[O-])c2)c1C | inactive | inactive | – | –
55 | C=C[C@](C)(CC/C=C(\C)C(=O)O)O[C@@H]1OC[C@H](O)[C@H](O)[C@H]1O | 25.1 µM (active) | 12.6 µM (active) | – | –
56 | COC(=O)C1=CO[C@@H](O[C@@H]2O[C@H](COC(=O)/C=C/c3cc(OC)c(O)c(OC)c3)[C@@H](O)[C@H](O)[C@H]2O)[C@@H]2C(CO)=CC[C@H]12 | inactive | inactive | – | –
57 | COc1cc([C@H]2OC[C@]3(OC(C)=O)[C@@H](c4ccc(O[C@@H]5O[C@H](CO)[C@@H](O)[C@H](O)[C@H]5O)c(OC)c4)OC[C@H]23)ccc1O | inactive | inactive | – | –
58 | CC[C@H]1OC(=O)C[C@@H](O)[C@H](C)[C@@H](O[C@@H]2O[C@H](C)[C@@H](O)[C@H](N(C)C)[C@H]2O)[C@@H](CCN2C[C@H](C)C[C@H](C)C2)C[C@@H](C)C(=O)/C=C/C(C)=C/[C@@H]1CO[C@@H]1O[C@H](C)[C@@H](O)[C@@H](OC)[C@H]1OC | inactive | inactive | – | –
